Laboratory results published in PubChem BioAssay AID1224864 (Chung Lab, Department of Pediatrics, Emory University, 2016).
About 20 (1%) of roughly 2,000 compounds were called active. The sample holds actives, similar compounds and a random draw of the others, so the mix is not that of the screen. No rule for the calls is given here.

biological target: Cystic fibrosis transmembrane conductance regulator (Homo sapiens) (UniProt P13569); experiment: F508del-CFTR plasma membrane relocalization enhancers – imaging, HeLa, high-content microscopy, immunofluorescence, primary screen (AID 1224864); details: PM immunofluorescence imaging, 24 h, at 10 µM, stronger effect = higher value; total CFTR intensity: measured here: total cellular F508del-CFTR signal unless noted;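 also: HeLa cells stably expressing F508del-CFTR stained with 3G11 antibody against NBD1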;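 as to plasma membrane CFTR intensity: mean immunofluorescence in a thin cell-margin band taken as plasma membrane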
Sequence (P13569 whole entry, looked up, stated change not applied): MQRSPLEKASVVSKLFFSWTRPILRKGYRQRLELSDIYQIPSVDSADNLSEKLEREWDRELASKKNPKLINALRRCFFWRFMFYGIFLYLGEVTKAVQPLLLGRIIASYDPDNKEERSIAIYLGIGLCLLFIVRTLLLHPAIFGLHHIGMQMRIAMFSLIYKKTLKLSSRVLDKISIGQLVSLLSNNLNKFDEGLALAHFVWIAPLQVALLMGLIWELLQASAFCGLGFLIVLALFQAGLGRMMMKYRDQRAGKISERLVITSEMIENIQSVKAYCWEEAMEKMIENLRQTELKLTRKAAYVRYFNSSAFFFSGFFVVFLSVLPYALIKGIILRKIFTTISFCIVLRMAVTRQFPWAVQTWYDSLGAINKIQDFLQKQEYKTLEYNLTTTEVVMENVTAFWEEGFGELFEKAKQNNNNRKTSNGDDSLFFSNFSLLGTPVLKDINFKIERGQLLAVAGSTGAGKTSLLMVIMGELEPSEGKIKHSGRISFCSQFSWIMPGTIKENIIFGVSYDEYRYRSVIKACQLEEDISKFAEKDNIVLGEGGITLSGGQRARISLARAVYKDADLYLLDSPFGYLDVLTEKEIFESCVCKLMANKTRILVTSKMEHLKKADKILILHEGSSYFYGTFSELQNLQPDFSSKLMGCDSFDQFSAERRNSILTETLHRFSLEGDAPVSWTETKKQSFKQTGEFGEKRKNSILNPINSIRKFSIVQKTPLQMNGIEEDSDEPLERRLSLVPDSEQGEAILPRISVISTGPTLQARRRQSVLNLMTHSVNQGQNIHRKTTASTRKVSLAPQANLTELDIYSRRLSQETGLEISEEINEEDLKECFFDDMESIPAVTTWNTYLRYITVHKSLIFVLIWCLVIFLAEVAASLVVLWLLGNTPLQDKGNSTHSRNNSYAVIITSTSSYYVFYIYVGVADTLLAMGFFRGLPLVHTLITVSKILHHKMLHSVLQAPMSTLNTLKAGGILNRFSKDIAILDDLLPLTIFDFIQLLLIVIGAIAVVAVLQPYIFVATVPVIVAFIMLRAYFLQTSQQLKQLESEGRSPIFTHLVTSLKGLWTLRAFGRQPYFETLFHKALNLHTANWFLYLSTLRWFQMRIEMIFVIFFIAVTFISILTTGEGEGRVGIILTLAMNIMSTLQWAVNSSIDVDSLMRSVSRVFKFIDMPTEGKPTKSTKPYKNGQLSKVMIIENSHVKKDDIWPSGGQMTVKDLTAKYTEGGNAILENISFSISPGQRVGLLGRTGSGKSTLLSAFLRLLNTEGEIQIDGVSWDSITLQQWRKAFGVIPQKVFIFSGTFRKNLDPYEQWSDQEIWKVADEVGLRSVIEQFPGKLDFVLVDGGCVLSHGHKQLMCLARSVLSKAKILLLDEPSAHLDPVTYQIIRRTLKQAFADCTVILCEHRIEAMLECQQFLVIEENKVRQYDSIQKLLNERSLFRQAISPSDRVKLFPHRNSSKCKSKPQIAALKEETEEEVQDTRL

Compound	plasma membrane CFTR intensity	total CFTR intensity
CC(C)C(=O)Nc1ccc(S(=O)(=O)N2CC3CC(C2)c2cccc(=O)n2C3)cc1 (stereo not given)	92% (inactive)	96%
COP(=O)(OC)C(O)C(Cl)(Cl)Cl (stereo not given)	96% (inactive)	100%
CC[C@@H](CO)NC(=O)[C@@H]1C=C2c3cccc4c3c(cn4C)C[C@H]2N(C)C1	78% (inactive)	76%
C[C@@]1(CO)[C@H](O)CC[C@@]2(C)[C@H]1CC[C@H]1C[C@@H]3C[C@@]12CC[C@]3(O)CO	75% (inactive)	83%
CC(C)[C@H]1C(=O)N2CCC[C@H]2[C@]2(O)O[C@](NC(=O)[C@@H]3C=C4c5cccc6[nH]cc(c56)C[C@H]4N(C)C3)(C(C)C)C(=O)N12	106% [relative to vehicle wells set at 100] (active)	139% [measured here: total cellular F508del-CFTR signal, relative to vehicle wells set at 100]
CC(C)[C@@]1(NC(=O)[C@@H]2C[C@@H]3c4cccc5[nH]cc(c45)C[C@H]3N(C)C2)O[C@@]2(O)[C@@H]3CCCN3C(=O)[C@H](Cc3ccccc3)N2C1=O	50% (inactive)	49%
Clc1ccc(C2NCCc3nc[nH]c32)cc1 (stereo not given)	79% [relative to vehicle wells set at 100] (inactive)	78% [measured here: total cellular F508del-CFTR signal, relative to vehicle wells set at 100]
CC(C)C[C@H]1C(=O)N2CCCC2[C@]2(O)O[C@](NC(=O)[C@@H]3C=C4c5cccc6[nH]cc(c56)CC4N(C)C3)(C(C)C)C(=O)N12 (stereo not given in full)	123% [relative to vehicle wells set at 100] (active)	142% [measured here: total cellular F508del-CFTR signal, relative to vehicle wells set at 100]
CN1CCN(CCCN2c3ccccc3Sc3ccc(Cl)cc32)CC1	57% (inactive)	48%
CC12CC[C@H]3[C@@H](CCC4(O)C[C@H](O)CCC34/C=N/NC(=O)Cc3ccccc3)C1(O)CCC2C1=CC(=O)OC1 (stereo not given in full)	87% [relative to vehicle wells set at 100] (inactive)	88% [measured here: total cellular F508del-CFTR signal, relative to vehicle wells set at 100]
